Compound activity from PubChem BioAssay.
BL2 CD40 inh – CD40 pathway inhibition in BL2 cells; BL2 NF-kB luciferase reporter, CD40L-induced, 4 h; inhibition, % at 10 µM; hit rate 0.94% among 83,000; AID 1053188;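 active = mean inhibition of at least 50% with a set share of replicates also reaching that level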
Each line names hits and unclear results; the compound was inactive in the other large screens; ! = repeats disagree; [ ] = dose if it differs, or a comment. This excerpt belongs to a sample that is enriched for hits.

COc1ccccc1NC(=O)N1CCCCN2[C@H](CO)[C@H](c3ccc(C#CC4CCCC4)cc3)[C@@H]2C1	none
C[C@@H]1CN(C)C(=O)c2cccc(N(C)C)c2O[C@@H]1CN(C)C(=O)OC(C)(C)C	none
CCCCCC(=O)N/N=C/c1ccc([N+](=O)[O-])o1	none
N#Cc1cccc(-c2ccc(C3[C@@H]4CN(S(=O)(=O)c5ccc(F)cc5)C[C@H]3N4)cc2)c1 (stereo not given in full)	none
c1ccc(CN=C2NN=C(c3cc4ccccc4o3)CS2)cc1	none
O=C(COc1cccnc1[N+](=O)[O-])Nc1c(Cl)cccc1Cl	none
O=C(O)c1cccc2cccnc12	none
O=C(N/N=C/c1ccc[nH]1)c1ccc(O)cc1	none
CC(=O)NCCc1ccc(C(=O)COC(=O)c2ccco2)cc1	none
O=C(Nc1ccccn1)c1ccc2c(c1)OCCO2	none
C[n+]1c2n(c3ccccc31)N=C(c1ccc(-c3ccccc3)cc1)CS2	BL2 CD40 inh 70
Clc1nc(CN2CCCCC2)nc2sc3c(c12)CCCC3	BL2 CD40 inh 55.2
COc1ccc(OC)c(CN2CCN(C(=O)CCC(=O)c3cccs3)CC2)c1	none
COc1ccccc1N1CCN(c2ccc(S(=O)(=O)N3CCN(C)CC3)cn2)CC1	none
C[C@H](NC(=O)[C@H]1[C@H](CO)[C@H]2Cn3c(cccc3=O)[C@H]2N1Cc1cccnc1)c1ccccc1	none
COc1cc2c(cc1OC)C(=O)CCS2	none
COc1ccc(C(=O)NCC(=O)NCCc2c[nH]c3ccccc23)cc1OC	none
COC(=O)c1ccc(CSCc2ccc(C(=O)OC)o2)o1	none
COc1cc(CNCCc2c[nH]c3ccccc23)cc(Cl)c1OCC(N)=O	BL2 CD40 inh 46.7
Cn1cnnc1SCc1ccc(-c2ccc(Br)cc2)o1	BL2 CD40 inh 80
O=C(CCc1nc2ccccc2c(=O)[nH]1)N1CCN(S(=O)(=O)c2ccc(Cl)c(C(F)(F)F)c2)CC1	none
CCN(CC)S(=O)(=O)c1cc(C(=O)Nc2cccnc2Cl)ccc1Cl	none
CS(=O)(=O)Nc1ccc2c(c1)[C@H]1C[C@H](CC(=O)NCc3cc(F)ccc3F)O[C@@H](CO)[C@H]1O2	none
Cc1cc(NC(=O)c2ccc(F)cc2)no1	none
COCCN(C[C@H]1N[C@H](CO)[C@@H]1c1ccc(-c2ccc(F)cc2)cc1)C(C)=O	none
Cc1cnc(C(=O)OC(C)C(=O)NCc2ccccc2)cn1 (stereo not given)	none
O=C(Cn1cnnn1)NCCc1ccc(Cl)cc1Cl	none
C[C@@H]1CN([C@@H](C)CO)C(=O)c2c(c3ccccc3n2C)-c2ccccc2CO[C@H]1CN(C)C(=O)Nc1cccc(Cl)c1Cl	none
CCCNC(=O)N1[C@H](C#N)[C@H](c2ccccc2-c2cccc(OC)c2)[C@@H]1CO	none
COc1cccc(-c2ccc3c(c2)O[C@@H](CN(C)C(=O)C2CCCCC2)[C@H](C)CN([C@@H](C)CO)S3(=O)=O)c1	none
CCC1=C(CC2NCCc3ccccc32)CC2c3cc(OC)c(OC)cc3CCN2C1 (stereo not given)	BL2 CD40 inh 54.7
CC(C)(C)n1ncc2c(=O)n(CC(=O)c3ccccc3)cnc21	none
O=C(COc1cccnc1[N+](=O)[O-])c1ccc(Cl)s1	BL2 CD40 inh 92.2
COc1ccc(NC(=O)N2C[C@@H]3N[C@H](C2)C3c2ccc(-c3cncnc3)cc2)cc1 (stereo not given in full)	none
c1ccc(-c2noc(-c3ccc4c(c3)OCO4)n2)nc1	BL2 CD40 inh 75.4
O=[N+]([O-])c1ccc2c(c1)c(-c1ccccc1)nc1nncn12	none
C[C@@H]1CN([C@H](C)CO)C(=O)CCCn2cc(nn2)CO[C@@H]1CN(C)C(=O)C1CC1	none
Cc1cc(NC(=O)CC2(CC(=O)O)CCCC2)n(C)n1	none
C[C@@H](NC(=O)[C@H]1[C@H](CO)[C@H]2Cn3c(cccc3=O)[C@H]2N1CCC(F)(F)F)c1ccccc1	none
CO[C@H]1CN(C)C(=O)c2ccc(NC(=O)c3cccc(F)c3)cc2OC[C@@H](C)NC[C@H]1C	none
CC(OC(=O)c1cc(Br)ccc1O)C(=O)Nc1ccc(S(=O)(=O)N2CCCC2)cc1 (stereo not given)	BL2 CD40 inh 65.2
COc1ccc(OC)c2sc(N(CCCN(C)C)C(=O)CCS(=O)(=O)c3ccccc3)nc12	BL2 CD40 inh 81
CC1(C)CC(C(CC(=O)O)c2ccccc2)CCO1 (stereo not given)	none
CCOC(=O)C1=C(C)OC(N)=C(C#N)C1c1ccc(C)s1 (stereo not given)	none
